Measurements taken from PubChem BioAssay (NCATS).
Results filed as inconclusive are left out. Entries that show only a call come without a potency. Active and inactive are the calls of the source. Calls come from the whole dose curve; as a rule, active = well fitted cell-killing curve with a large enough effect; inconclusive = small, poorly fitted or top-dose-only effect; inactive = no such curve, though single readings can be large or run the other way. Numbered stars: 1 amine (or outer) side, 2 acyl side, 3 side chain; on linkers, the order of the positions; unused ones are H or OH. Bridge positions count the residues as written; N and C are the ends. Square brackets hold non-standard residues; d marks the D form. Peptide text beside a SMILES is read from it. I, II: the chains in the order shown. Actinocin(9to1) = Cc1c2oc3c(C)ccc(C(=O)[*:1])c3nc-2c(C(=O)[*:2])c(N)c1=O; NMeV = CN[C@H](C(=O)O)C(C)C; Sar = CNCC(=O)O

Experiment: qHTS of pediatric cancer cell lines to identify multiple opportunities for drug repurposing: Confirmatory screen for Rh41 cells (AID 1347123);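 note: 48 h compound exposure; nearly all actives have a fitted effect of over 60% in size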
Conditions: Rh41 rhabdomyosarcoma cells, viability/cytotoxicity qHTS; series mostly up to 45.9 µM
Excerpt: Drug repurposing or repositioning has been offered as a strategy for drug development in oncology programs. This approach has special potential for childhood cancers and other rare or orphan diseases, where the expected return on new drug development has been a disincentive to pharmaceuticals.
In this project we exploit the poly-pharmacology of drugs to discover new indications via phenotypic screening of a panel of 19 well-characterized cell lines derived from solid tumors seen in children and adolescents. The goal is to identify approved drugs with previously unrecognized anticancer properties that has the potential to reveal new mechanisms and biological processes involved in carcinogenesis or drug resistance. We employed a titration-based paradigm (quantitative high-throughput screening or qHTS), where all compounds were tested at multiple concentrations for their effect on cell viability. Concentration-response curves (CRCs) were derived directly from the primary screen, and both potency and efficacy values were used to identify compounds with robust bioactivity profiles. We screened the NIH Chemical Genomics Center (NCGC) Pharmaceutical Collection (NPC) and Mechanism Interrogation Plate (MIPE) small molecule collections of approved and investigational compounds against these cell lines; and measured metabolically active cells after 48 hours of compound treatment as a proxy for cell viability.
Assay Submitter: Nathalia J. Martinez, National Center for Advancing Translational Sciences, National Institutes of Health, Rockville, MD, USA; email: natalia.martinez@nih.gov
[1] Shen, M et al. Quantitative high-throughput phenotypic screening of pediatric cancer cell lines identifies multiple opportunities for drug repurposing. Oncotarget 2017 Dec 19;9(4):4758-4772. PMID 29435139.
The cells were obtained from University of North Carolina (UNC), Pediatric Preclinical Testing Program (PPT), and Coriell Institute (CI).
qHTS cell viability assay:
Cells were assayed in growth media at a density of 500-1,000 cells/well. Five microliters of cells were dispensed into 1,536-well, white, solid-bottom, TC-treated plates (Greiner Bio One) using a multidrop dispenser and incubated at 37 degrees C, 5% CO2, under a humidified atmosphere for 5 hours. Twenty-three nanoliters of compounds and controls (neutral control DMSO or positive control bortezomib at final concentration of 2.3 µM) were subsequently transferred by Kalypsys pintool. For primary screens, the MIPE collection was tested at 11-point dilutions (final concentrations range from 0.78 nM to 46 µM) and the NPC collection at 8-point dilutions (final concentrations range from 0.59 nM to 46 µM). Compounds tested in follow-up screens were assayed at 11-point dilutions. Cells were incubated for 48 hours, followed by addition of 3 µL of CellTiter-Glo (Promega). After a 15 min incubation at room temperature, samples were analyzed for luminescence intensity using a ViewLux High-throughput CCD imager equipped with clear filters.
Potency is the fitted concentration of half-maximal effect.

| SMILES | Potency |
| --- | --- |
| CN(C)/N=N/c1nc[nH]c1C(N)=O | inactive |
| CC(=O)OCC(=O)[C@@]1(O)CC[C@H]2[C@@H]3CCC4=CC(=O)C=C[C@]4(C)[C@H]3[C@@H](O)C[C@@]21C | inactive |
| CC(=O)Oc1ccc(C(c2ccc(OC(C)=O)cc2)c2ccccn2)cc1 | inactive |
| CCCCC(CC)CN=C(N)NC(N)=NCCCCCCN=C(N)NC(N)=NCC(CC)CCCC (stereo unspecified) | 7.37 µM (active) |
| C[C@]12C=CC(=O)C=C1CC[C@@H]1[C@@H]2[C@@H](O)C[C@@]2(C)[C@H]1CC[C@]2(O)C(=O)CO | inactive |
| COc1c(C)c2c(c(O)c1C/C=C(\C)CCC(=O)O)C(=O)OC2 | 1.17 µM (active) |
| CC1(C)O[C@@H]2C[C@H]3[C@@H]4C[C@H](F)C5=CC(=O)CC[C@]5(C)[C@H]4[C@@H](O)C[C@]3(C)[C@]2(C(=O)CO)O1 | inactive |
| OC[C@H]1O[C@@H](n2cnc3c(=S)nc[nH]c32)[C@H](O)[C@@H]1O | 10.4 µM (active) |
| COc1cc(C=C2CCC/C(=C\c3ccc(O)c(OC)c3)C2=O)ccc1O | 14.7 µM (active) |
| C[C@]12CCC(=O)C=C1CC[C@H]1[C@@H]3CC[C@](O)(C(=O)CO)[C@@]3(C)C[C@H](O)[C@@]12F | inactive |
| CC(=O)OCC(=O)[C@@]12OC(C)(C)O[C@@H]1C[C@H]1[C@@H]3C[C@H](F)C4=CC(=O)C=C[C@]4(C)[C@@]3(F)[C@@H](O)C[C@@]12C | inactive |
| O=C(CCCN1CCC(O)(c2ccc(Br)cc2)CC1)c1ccc(F)cc1 | 18.5 µM (active) |
| NC(=O)CC[C@@H]1NC(=O)[C@H](Cc2ccccc2)NC(=O)[C@H](Cc2ccc(O)cc2)NC(=O)CCSSC[C@@H](C(=O)N2CCC[C@H]2C(=O)N[C@@H](CCCN=C(N)N)C(=O)NCC(N)=O)NC(=O)[C@H](CC(N)=O)NC1=O | inactive |
| C[C@@H]1CN(CCCn2c3ccccc3c3ccccc32)C[C@H](C)N1 | 16.5 µM (active) |
| CCC(C(=O)OCCN(CC)CC)c1ccccc1 (stereo unspecified) | inactive |
| C[C@@H]1C[C@H]2[C@@H]3C[C@H](F)C4=CC(=O)C(Cl)=C[C@]4(C)[C@@]3(F)[C@@H](O)C[C@]2(C)[C@@]1(O)C(=O)CO | inactive |
| CN(C)C(=S)SC(=S)N(C)C | 1.31 µM (active) |
| CC(C)(C(=O)c1cccnc1)c1cccnc1 | inactive |
| NC(CO)(CO)CO | inactive |
| CCOc1ccc2nc3cc(N)ccc3c(N)c2c1 | 14.7 µM (active) |
| CC(=O)Oc1ccc2c(c1)CC[C@@H]1[C@@H]2CC[C@]2(C)[C@@H](O)CC[C@@H]12 | inactive |
| Cc1c2oc3c(C)ccc(C(=O)N[C@@H]4C(=O)N[C@H](C(C)C)C(=O)N5CCC[C@H]5C(=O)N(C)CC(=O)N(C)[C@@H](C(C)C)C(=O)O[C@@H]4C)c3nc-2c(C(=O)N[C@@H]2C(=O)N[C@H](C(C)C)C(=O)N3CCC[C@H]3C(=O)N(C)CC(=O)N(C)[C@@H](C(C)C)C(=O)O[C@@H]2C)c(N)c1=O (I: T[dV]P[Sar][NMeV] / II: T[dV]P[Sar][NMeV]; ester I:1-I:C, II:1-II:C; linker I:N-II:N via Actinocin(9to1)) | 0.0147 µM (active) |
| C[n+]1c2cc(N)ccc2cc2ccc(N)cc21 (tested in a mixture with another compound) | 5.22 µM (active) |
| CC(=O)[C@H]1CC[C@H]2[C@@H]3C[C@H](C)C4=CC(=O)CC[C@]4(C)[C@H]3[C@@H](O)C[C@]12C | 10.4 µM (active) |
| COCc1c(C(C)C)nc(C(C)C)c(/C=C/[C@@H](O)C[C@@H](O)CC(=O)O)c1-c1ccc(F)cc1 | 2.33 µM (active) |
| COc1cccc2c1C(=O)c1c(O)c3c(c(O)c1C2=O)C[C@@](O)(C(=O)CO)C[C@@H]3O[C@H]1C[C@H](N)[C@H](O)[C@H](C)O1 | 1.47 µM (active) |
